{"source": "the antibiotic and cytotoxicity screens of Wong et al. (2023)", "note": "Hit rate of the full screen: of about 39,000 compounds, about 3,300 (8.5%) were called active. The sample as a whole holds a higher share of actives than the screen did."}
{"tested_on": "HepG2", "experiment": "cytotoxicity call (relative viability < 0.9)", "conditions": "10 µM"}
{"smiles": "C[C@@H]1CN([C@H](C)CO)C(=O)c2cc(NS(=O)(=O)c3ccccc3)ccc2O[C@@H]1CN(C)Cc1ccc(Oc2ccccc2)cc1", "cytotoxicity call": "active"}
{"smiles": "Nc1ncnc2c([C@@H]3N[C@H](CO)[C@@H](O)[C@H]3O)c[nH]c12", "cytotoxicity call": "inactive"}
{"smiles": "C[C@@H]1CN([C@@H](C)CO)C(=O)c2cc(NC(=O)Nc3ccc(F)cc3)ccc2O[C@@H](C)CCCCO[C@H]1CN(C)Cc1ccc(Cl)c(Cl)c1", "cytotoxicity call": "inactive"}
{"smiles": "COc1ccc(C[C@@H](N)C(=O)N[C@@H]2[C@@H](O)[C@@H](n3cnc4c(N(C)C)ncnc43)O[C@@H]2CO)cc1", "cytotoxicity call": "active"}
{"smiles": "Cl.Cl.OCCOCCN1CCN(C(c2ccccc2)c2ccc(Cl)cc2)CC1", "note": "(stereo not drawn)", "cytotoxicity call": "inactive"}
{"smiles": "Cn1ccnc1CN1CC[C@]2(COCCN(S(C)(=O)=O)C2)C1", "cytotoxicity call": "inactive"}
{"smiles": "COc1ccc(S(=O)(=O)N2C[C@@H](O)COC[C@@H]3O[C@H](CC(=O)NCc4ccc(Cl)c(Cl)c4)CC[C@H]32)cc1", "cytotoxicity call": "inactive"}
{"smiles": "C[C@@H]1CCCCO[C@H](CN(C)C(=O)Nc2ccc(F)cc2)[C@H](C)CN([C@@H](C)CO)C(=O)c2cc(NC(=O)Nc3cccc4ccccc34)ccc2O1", "cytotoxicity call": "inactive"}
{"smiles": "Cc1ccc(S(=O)(=O)Nc2ccc3c(c2)C(=O)N([C@@H](C)CO)C[C@@H](C)[C@H](CN(C)CC2CCCCC2)OCCCC[C@H](C)O3)cc1", "cytotoxicity call": "inactive"}
{"smiles": "O=S1(=O)CC[C@H](N2CCOCC2)C1", "cytotoxicity call": "inactive"}
{"smiles": "C[C@H](CO)N1C[C@H](C)[C@@H](CN(C)C(=O)C2CCCCC2)OCCCC[C@H](C)Oc2ccc(NC(=O)Nc3cccc4ccccc34)cc2C1=O", "cytotoxicity call": "inactive"}
{"smiles": "C[C@H](CO)N1C[C@H](C)[C@H](CN(C)Cc2ccc(C(=O)Nc3ccccc3N)cc2)Oc2ccc(NC(=O)Nc3ccc(C(F)(F)F)cc3)cc2CC1=O", "cytotoxicity call": "active"}
{"smiles": "Cc1noc(C)c1NC(=O)Nc1ccc2c(c1)C(=O)N([C@H](C)CO)C[C@@H](C)[C@H](CN(C)S(=O)(=O)c1ccc(F)cc1)OCCCC[C@@H](C)O2", "cytotoxicity call": "inactive"}
{"smiles": "O=C(O)CCC(=O)NCc1cccnc1", "cytotoxicity call": "inactive"}
{"smiles": "C[C@H](CO)N1C[C@H](C)[C@H](CN(C)C(=O)Nc2ccc(F)cc2)OCCCC[C@H](C)Oc2ccc(NC(=O)Nc3ccc(C(F)(F)F)cc3)cc2C1=O", "cytotoxicity call": "inactive"}
{"smiles": "O=C(C=Cc1ccccc1)c1ccc(O)cc1", "cytotoxicity call": "active"}
{"smiles": "Cc1ccc(S(=O)(=O)Nc2ccc3c(c2)C(=O)N([C@H](C)CO)C[C@H](C)[C@@H](CN(C)C(=O)Nc2cccc4ccccc24)OCCCC[C@@H](C)O3)cc1", "cytotoxicity call": "inactive"}
{"smiles": "CNC(=O)c1c(O)c2ccccc2n(C)c1=O", "cytotoxicity call": "active"}
{"smiles": "C[C@@H]1CCCCO[C@H](CN(C)C(=O)Nc2ccc3c(c2)OCO3)[C@H](C)CN([C@@H](C)CO)C(=O)c2cc(NC(=O)c3ccncc3)ccc2O1", "cytotoxicity call": "inactive"}
{"smiles": "O=C1NC(=O)[C@H]2CC[C@H]2N1", "cytotoxicity call": "inactive"}
{"smiles": "C[C@@H]1CN([C@@H](C)CO)C(=O)c2cc(NC(=O)CCC(F)(F)F)ccc2O[C@H]1CN(C)Cc1ccc(-c2ccccc2)cc1", "cytotoxicity call": "active"}
{"smiles": "CC(C)NC(=O)Nc1ccc2c(c1)CC(=O)N([C@H](C)CO)C[C@H](C)[C@H](CN(C)S(=O)(=O)c1ccccc1)O2", "cytotoxicity call": "inactive"}
{"smiles": "C[C@@H]1CCCCO[C@@H](CN(C)Cc2ccncc2)[C@H](C)CN([C@H](C)CO)C(=O)c2cc(NC(=O)Nc3ccc(C(F)(F)F)cc3)ccc2O1", "cytotoxicity call": "active"}
{"smiles": "C[C@H](CO)N1C[C@H](C)[C@@H](CN(C)C(=O)Nc2ccccc2)Oc2ccc(NC(=O)CCN3CCOCC3)cc2CC1=O", "cytotoxicity call": "inactive"}
{"smiles": "C[C@@H]1CCCCO[C@@H](CN(C)C(=O)C2CCCCC2)[C@H](C)CN([C@H](C)CO)C(=O)c2cc(NC(=O)c3ccccc3)ccc2O1", "cytotoxicity call": "inactive"}
{"smiles": "COC(=O)c1cc(-c2ccccc2)c(=O)n2c1N(C)[C@@]1(COCc3ccc(OC)cc3)Oc3ccccc3[C@@H]2[C@H]1CO[Si](C)(C)C(C)(C)C", "cytotoxicity call": "inactive"}
{"smiles": "CSc1cccc2sc(Nc3ccc(Cl)cc3)nc12", "cytotoxicity call": "inactive"}
{"smiles": "Cc1noc(C)c1S(=O)(=O)Nc1cccc2c1O[C@H](CN(C)C(=O)NC1CCCCC1)[C@H](C)CN([C@@H](C)CO)C2=O", "cytotoxicity call": "inactive"}
{"smiles": "C[C@@H]1CN([C@@H](C)CO)C(=O)c2cc(NS(=O)(=O)c3cn(C)cn3)ccc2O[C@@H](C)CCCCO[C@H]1CN(C)S(=O)(=O)c1cn(C)cn1", "cytotoxicity call": "inactive"}
{"smiles": "C[C@@H]1CCCCO[C@@H](CN(C)C(=O)NC2CCCCC2)[C@@H](C)CN([C@H](C)CO)C(=O)c2cc(NS(=O)(=O)c3ccc(F)cc3)ccc2O1", "cytotoxicity call": "inactive"}
{"smiles": "C[C@H](CO)N1C[C@H](C)[C@@H](CN(C)Cc2ccc(-c3ccccc3)cc2)Oc2ccc(NC(=O)Nc3ccc4c(c3)OCO4)cc2C1=O", "cytotoxicity call": "inactive"}
{"smiles": "C[C@H]1CN([C@@H](C)CO)C(=O)Cc2cc(NC(=O)Nc3ccc(C(F)(F)F)cc3)ccc2O[C@H]1CN(C)Cc1ccncc1", "cytotoxicity call": "active"}
{"smiles": "CC(C)(C)Oc1ccc(O)cc1", "cytotoxicity call": "inactive"}
{"smiles": "O=C(O)CN1CCCCCC1=O", "cytotoxicity call": "inactive"}
{"smiles": "C[C@H](CO)N1C[C@H](C)[C@@H](CN(C)C(=O)Cc2ccccc2)OCCCC[C@H](C)Oc2ccc(NS(=O)(=O)c3ccc(F)cc3)cc2C1=O", "cytotoxicity call": "inactive"}
{"smiles": "Cc1ccc(S(=O)(=O)Nc2ccc3c(c2)C(=O)N([C@H](C)CO)C[C@H](C)[C@H](CN(C)S(=O)(=O)c2ccc(Cl)cc2)OCCCC[C@@H](C)O3)cc1", "cytotoxicity call": "inactive"}
{"smiles": "O[C@H]1CCN(c2nccs2)C1", "cytotoxicity call": "inactive"}
{"smiles": "C[C@H]1CCCCO[C@H](CN(C)Cc2ccc(Cl)c(Cl)c2)[C@@H](C)CN([C@@H](C)CO)C(=O)c2cc(NC(=O)Nc3ccccc3)ccc2O1", "cytotoxicity call": "inactive"}
{"smiles": "CC1(C)[C@H]2C[C@@H](O[C@H]3O[C@@H](CO)[C@@H](O)[C@@H](O)[C@@H]3O)[C@@]1(C)C[C@@H]2O", "cytotoxicity call": "inactive"}
{"smiles": "C[C@@H]1CN([C@H](C)CO)C(=O)Cc2cc(NC(=O)CCCCCC(=O)Nc3ccccc3N)ccc2O[C@@H]1CN(C)CC1CCCCC1", "cytotoxicity call": "inactive"}
{"smiles": "C[C@@H]1CN([C@@H](C)CO)C(=O)c2cccc(NC(=O)Nc3ccccc3)c2O[C@@H]1CN(C)Cc1ccc(Oc2ccccc2)cc1", "cytotoxicity call": "active"}
{"smiles": "NS(=O)(=O)c1ccc(C(=O)O)cc1", "note": "[listing 2 of 2 here]", "cytotoxicity call": "inactive"}
{"smiles": "CC(C)NC(=O)Nc1ccc2c(c1)CC(=O)N([C@H](C)CO)C[C@H](C)[C@H](CN(C)Cc1ccc3c(c1)OCO3)O2", "cytotoxicity call": "inactive"}
{"smiles": "C[C@@H]1CCCCO[C@@H](CN(C)Cc2ccc3c(c2)OCO3)[C@H](C)CN([C@H](C)CO)C(=O)c2cc(NC(=O)NC3CCCCC3)ccc2O1", "cytotoxicity call": "inactive"}
{"smiles": "C[C@H]1CN([C@@H](C)CO)C(=O)c2cc(NS(=O)(=O)c3ccccc3)ccc2O[C@H]1CN(C)S(=O)(=O)c1cccs1", "cytotoxicity call": "inactive"}
{"smiles": "Cc1noc(C)c1S(=O)(=O)Nc1ccc2c(c1)CC(=O)N([C@@H](C)CO)C[C@H](C)[C@H](CN(C)Cc1ccncc1)O2", "cytotoxicity call": "inactive"}
{"smiles": "O=c1cc(-c2ccccc2)oc2c(O)c(O)ccc12", "cytotoxicity call": "active"}
{"smiles": "C[C@H](CO)N1C[C@H](C)[C@@H](CN(C)Cc2ccc(Cl)c(Cl)c2)Oc2ccc(NC(=O)Nc3ccccc3)cc2CC1=O", "cytotoxicity call": "inactive"}
{"smiles": "NS(=O)(=O)c1ccc(C(=O)O)cc1", "note": "[listing 1 of 2 here]", "cytotoxicity call": "inactive"}
{"smiles": "C[C@@H]1CN([C@@H](C)CO)C(=O)c2cc(NC(=O)NC3CCCCC3)ccc2O[C@@H](C)CCCCO[C@H]1CN(C)C(=O)c1ccccc1", "cytotoxicity call": "inactive"}
{"smiles": "NC(=O)NCCC[C@H](N)C(=O)O", "cytotoxicity call": "inactive"}
{"smiles": "C=CCn1c(O)c(C#N)c(C)cc1=O", "cytotoxicity call": "inactive"}
{"smiles": "C[C@H](CO)N1C[C@H](C)[C@H](CN(C)C(=O)Nc2ccc(F)cc2)Oc2ccc(NS(=O)(=O)c3cn(C)cn3)cc2C1=O", "cytotoxicity call": "inactive"}
{"smiles": "COCC(=O)N(C)C[C@@H]1Oc2cc(C#C[C@H](C)O)ccc2S(=O)(=O)N([C@@H](C)CO)C[C@@H]1C", "cytotoxicity call": "inactive"}
{"smiles": "Cl.NCCCC(N)C(=O)O", "note": "(stereo not drawn)", "cytotoxicity call": "active"}
{"smiles": "C[C@H]1CN([C@@H](C)CO)C(=O)Cc2cc(NC(=O)c3ccncc3)ccc2O[C@H]1CN(C)S(=O)(=O)c1ccc(Cl)cc1", "cytotoxicity call": "inactive"}
{"smiles": "Cc1ccc(S(=O)(=O)Nc2ccc3c(c2)C(=O)N([C@@H](C)CO)C[C@@H](C)[C@H](CN(C)Cc2ccc(C(F)(F)F)cc2)O3)cc1", "cytotoxicity call": "inactive"}
{"smiles": "C[C@@H]1CN([C@@H](C)CO)C(=O)Cc2cc(NC(=O)Nc3ccc(C(F)(F)F)cc3)ccc2O[C@@H]1CN(C)C(=O)Nc1ccc2c(c1)OCO2", "cytotoxicity call": "active"}
{"smiles": "COc1ccc(S(=O)(=O)N(C)C[C@H]2Oc3c(NC(=O)c4ccncc4)cccc3C(=O)N([C@H](C)CO)C[C@@H]2C)cc1", "cytotoxicity call": "inactive"}
{"smiles": "COc1ccccc1C#Cc1cnc2c(c1)C(=O)N([C@@H](C)CO)C[C@@H](C)[C@@H](CN(C)S(=O)(=O)c1cn(C)cn1)O2", "cytotoxicity call": "inactive"}
{"smiles": "COc1ccc(S(=O)(=O)N2C[C@@H](O)COC[C@@H]3O[C@@H](CC(=O)NCc4ccc(Cl)c(Cl)c4)CC[C@H]32)cc1", "cytotoxicity call": "active"}
{"smiles": "C[C@H]1CCCCO[C@@H](CN(C)CC2CCCCC2)[C@@H](C)CN([C@@H](C)CO)C(=O)c2cc(NC(=O)C3CCCCC3)ccc2O1", "cytotoxicity call": "inactive"}
{"smiles": "C[C@@H]1CN([C@H](C)CO)C(=O)Cc2cc(NC(=O)Nc3ccc(C(F)(F)F)cc3)ccc2O[C@@H]1CN(C)C(=O)Nc1ccc(C(F)(F)F)cc1", "cytotoxicity call": "active"}
{"smiles": "C[C@H]1CCCCO[C@H](CN(C)S(=O)(=O)c2ccc(Cl)cc2)[C@@H](C)CN([C@@H](C)CO)C(=O)c2cc(NC(=O)c3ccccc3)ccc2O1", "cytotoxicity call": "active"}
{"smiles": "CC(C)Sc1n[nH]c(=O)[nH]c1=O", "cytotoxicity call": "inactive"}
{"smiles": "CCOC(=O)CCc1n[nH]c(=O)[nH]c1=O", "cytotoxicity call": "inactive"}
{"smiles": "C[C@@H]1CN([C@@H](C)CO)C(=O)Cc2cc(NC(=O)CCC(F)(F)F)ccc2O[C@@H]1CN(C)Cc1ccc(-c2ccccc2)cc1", "cytotoxicity call": "inactive"}
{"smiles": "C[C@@H]1CN([C@@H](C)CO)C(=O)c2cccc(NC(=O)CCCCCC(=O)Nc3ccccc3N)c2O[C@@H]1CN(C)S(=O)(=O)c1cn(C)cn1", "cytotoxicity call": "inactive"}
{"smiles": "C[C@@H]1CN([C@H](C)CO)C(=O)c2cccc(NS(=O)(=O)c3cccs3)c2O[C@@H]1CN(C)S(=O)(=O)c1cn(C)cn1", "cytotoxicity call": "inactive"}
{"smiles": "CCOC(=O)CSc1nc(=O)cc(C)[nH]1", "cytotoxicity call": "inactive"}
{"smiles": "COc1ccc(CCN(C)CCCOc2ccc(S(=O)(=O)c3c(C(C)C)cn4ccccc34)cc2)cc1OC", "cytotoxicity call": "active"}
{"smiles": "CNC(=O)c1cnc2n1CCN(Cc1nccn1C)C2", "cytotoxicity call": "inactive"}
{"smiles": "C=CC1=C(C(=O)O)N2C(=O)C(NC(=O)C(=NO)c3csc(N)n3)C2SC1", "note": "(stereo not drawn)", "cytotoxicity call": "inactive"}
